The campaign covered roughly 5,500 compounds. About 2,000 (36%) were called active. Inconclusive results (about 18%) are left out. Cut-off read from the data, not from the text of the source: active = normalized growth mostly below about 0.91 (no sharp cut-off); inconclusive = no clear call, values can overlap the other calls; inactive = mostly above about 0.92. This is one part of the list.
Test: chemical genetic growth profiling, strain panel (AID 1159580);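 note: tested at 20 µM; growth read once vehicle control cultures reached saturation at 30 °C; 1 = growth at the plate median or of vehicle wells; lower values mean less growth of the strain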
Details: S. cerevisiae deletion strains, growth OD

Measured: normalized growth

Cc1c(CC(C)(C)C(=O)O)n(Cc2ccc(Cl)cc2)c2ccc(F)cc12
inactive: locus YAL040C, strain CLN3, stronger effect = lower value 0.974 | locus YCL061C, strain MRC1 (second series), stronger effect = lower value 0.985 | locus YDR363W, strain ESC2, stronger effect = lower value 0.986 | locus YER002W, strain NOP16, stronger effect = lower value 0.978 | locus YMR263W, strain SAP30, stronger effect = lower value 0.971 | locus YNL175C, strain NOP13, stronger effect = lower value 0.985 | locus YNL197C, strain WHI3, stronger effect = lower value 0.974 | locus YNL224C, strain SQS1, stronger effect = lower value 0.978 | locus YOR083W, strain WHI5 (second series), stronger effect = lower value 0.986 | locus YPL055C, strain LGE1, stronger effect = lower value 0.923
